{
  "source": "PubChem BioAssay",
  "data": [
    {"test": "viability profiling in RPMI8226 myeloma cells – cell-based, resazurin fluorescence, basal, 24 h, PK04 Diversity Set, profiling panel (AID 1180);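 note: RPMI8826 multiple myeloma cell line at 5000 cells per well; test concentration not given here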", "conditions": "higher = more signal", "values": [
      {"compound": "COC(=O)[C@H](Cc1ccc(O)cc1)N[C@@H](/C=C/C1CC1)[C@H](O)Cc1ccccc1", "z-score": 0.177},
      {"compound": "COc1ccc(CCNC(=O)[C@@H]2c3ccccc3C(=O)N(Cc3ccccc3OC)[C@H]2c2ccc(CO)cc2)cc1", "z-score": -0.205},
      {"compound": "COc1ccc(C(=O)Nc2cccc(CN3C(=O)[C@]4(O[C@H](CC(=O)N5Cc6ccccc6C[C@H]5CO)[C@@H]([Si](C)(C)c5ccc(OC)cc5)[C@@H]4C)c4ccccc43)c2)cc1", "z-score": -0.891},
      {"compound": "C=CCN1Cc2ccccc2[C@H]2OC(c3ccc(OCCCO)cc3)=N[C@@]2(CCS(=O)(=O)c2ccccc2)C1=O", "z-score": -0.0829},
      {"compound": "C=CCOC(=O)[C@H]1[C@@H]2C(=O)O[C@@H](c3ccccc3)[C@@H](c3ccccc3)N2[C@@H](c2ccc(OCCOC(=O)[C@H]3C[C@H]4C(=O)N[C@@H](CC(C)C)C(=O)N4[C@H]3c3ccc(O)cc3)cc2)[C@]12C(=O)Nc1ccccc12", "z-score": 0.862},
      {"compound": "CC1CC/C=C\\[C@H]2OC34C=CCN(Cn5nnc6ccccc65)C(=O)[C@H]3N(CCCCCCO)C(=O)[C@@H]4C2C(=O)O1", "note": "(stereo not given in full)", "z-score": 1.16},
      {"compound": "[N-]=[N+]=Nc1ccccc1C[C@@]1(C(=O)NCc2ccccc2)N=C(c2ccc(OCCCO)cc2)O[C@@H]1c1ccccc1N=[N+]=[N-]", "z-score": -2.89},
      {"compound": "Cc1ccc(S[C@]2(C(=O)NCCCN(C)C)CC(=O)N(C3Cc4ccccc4C3)[C@@H]2c2ccc(CO)cc2I)cc1", "z-score": -2.37},
      {"compound": "CC(C)N1C(=O)c2ccccc2[C@](C)(C(=O)NCC(F)(F)F)[C@@H]1c1ccc(CO)cc1", "z-score": 1.45},
      {"compound": "CN(C)CCCC[C@@H]1NC(=O)[C@H]2C[C@@H](C(=O)O)[C@@H](c3ccc(O)cc3)N2C1=O", "z-score": -0.34},
      {"compound": "O=C1[C@@H]2[C@@H](CC(COc3ccccc3)=C([C@H](O)CCc3ccccc3)[C@@H]2CO)C(=O)N1Cc1ccccc1", "z-score": -0.664},
      {"compound": "C=C(CCCC)/C(=C/C[C@H](OC(=O)c1ccncc1)c1ccccc1OCCO)c1cc(C(=O)OC)ccc1OC", "z-score": 1.09},
      {"compound": "CC(C)NC(=O)[C@@]1(C)c2ccccc2C(=O)N(Cc2ccccc2)[C@H]1c1ccc(CO)cc1", "z-score": 0.453},
      {"compound": "COc1ccc(C#Cc2ccc3c(c2)[C@]2(C(=O)N3)[C@H](C(=O)O)[C@H]3C(=O)O[C@H](c4ccccc4)[C@H](c4ccccc4)N3[C@@H]2c2ccccc2OCCO)cc1", "z-score": -5.64},
      {"compound": "CCCCCCc1nc(Cc2cc(OC)c(OC)c(OC)c2)cc2c1[Si](C(C)C)(C(C)C)O[C@H]2c1ccccc1", "z-score": -0.83},
      {"compound": "O=C1C[C@@](C(=O)NCc2ccccc2)(c2ccc([N+](=O)[O-])cc2)[C@@H](c2ccc(CO)cc2)N1C1CCCCC1", "z-score": -0.0381},
      {"compound": "O=C(NCc1ccccc1)[C@@H]1c2ccccc2C(=O)N(Cc2cc(C(F)(F)F)cc(C(F)(F)F)c2)[C@H]1c1ccc(CO)cc1", "z-score": 1.03},
      {"compound": "COc1ccc([Si](C)(C)[C@@H]2[C@@H](CC(=O)N(CCO)Cc3ccccc3)O[C@]3(C(=O)N(Cc4ccc(I)cc4)c4ccccc43)[C@H]2C)cc1", "z-score": -2.52},
      {"compound": "COCCn1c(C(=O)N(C)C)cc2c1C[C@H]1CN(C(=O)c3ccccc3)[C@@](Cc3ccc(OC)cc3)(C(=O)OC)[C@@H]21", "z-score": -1.81},
      {"compound": "O=C1C2C=CC(C(O)c3cccs3)N(Nc3ccc([N+](=O)[O-])cc3)C2C(=O)N1c1ccccc1", "note": "(stereo not given)", "z-score": -0.182},
      {"compound": "O=C1O[C@@H](c2ccccc2)[C@@H](c2ccccc2)N2[C@@H](c3ccc(OCCO)cc3)[C@]3(C(=O)Nc4ccc(C#CC5(O)CCCCCC5)cc43)[C@@H](C(=O)Nc3nc4ccccc4s3)[C@H]12", "z-score": 0.519},
      {"compound": "CC(C)[Si](C#CCCc1ccccc1)(O[C@H](c1ccccc1)c1cn(Cc2ccccc2)nn1)C(C)C", "z-score": -0.052},
      {"compound": "COCCOC(=O)N1C(=O)[C@@]2(c3cc(C#CC4(O)CCCCCC4)ccc31)[C@H](c1ccc(O)cc1)N1[C@H](c3ccccc3)[C@H](c3ccccc3)OC(=O)[C@H]1[C@@H]2C(=O)N1CCCCCCC1", "z-score": -0.196},
      {"compound": "CN1C(=O)C2C(C3CC3)C=C3CN(Cc4cccc(Cl)c4)[C@@H]([C@@H](O)Cc4ccccc4)C3C2C1=O", "note": "(stereo not given in full)", "z-score": -0.0321},
      {"compound": "C=CCC(OC(C)=O)[C@@H]1[C@@H](N(Cc2ccc(-c3ccccc3)cc2)C(=O)c2cccc3ccccc23)c2cc(OCCCO)ccc2N1C(=O)Cc1ccc(OC)cc1", "note": "(stereo not given in full)", "z-score": -0.505},
      {"compound": "O=C1NC(=O)C2C1C=CC(C(O)c1ccc([N+](=O)[O-])cc1)N2Nc1ccccn1", "note": "(stereo not given)", "z-score": -0.723},
      {"compound": "CCCCC(O)C1C=CC2C(=O)N(c3ccccc3)C(=O)C2N1Nc1ccccc1", "note": "(stereo not given)", "z-score": -0.0096},
      {"compound": "COCCOC(=O)N1C(=O)[C@@]2(c3cc(C#Cc4ccc(OC)cc4)ccc31)[C@H](c1ccc(OCCO)cc1)N1[C@H](c3ccccc3)[C@H](c3ccccc3)OC(=O)[C@H]1[C@@H]2C(=O)NC[C@H](O)c1ccccc1", "z-score": -0.508},
      {"compound": "O=C1O[C@H](c2ccccc2)[C@H](c2ccccc2)N2[C@H]1[C@@H](C(=O)N1CCN(c3ncccn3)CC1)[C@]1(C(=O)Nc3ccc(C#CCCO)cc31)[C@H]2c1ccc(O)cc1", "z-score": 0.186},
      {"compound": "O=C1C[C@@](C(=O)O)(c2ccc([N+](=O)[O-])cc2)[C@@H](c2ccc(CO)cc2)N1C1CCCCC1", "z-score": 0.0311},
      {"compound": "CN(C)CCCNC(=O)[C@@]1(C)c2ccccc2C(=O)N(Cc2ccc(OC(F)(F)F)cc2)[C@H]1c1ccc(CO)cc1", "z-score": 0.415},
      {"compound": "COCCOC(=O)N1C(=O)[C@@]2(c3cc(C#CCCO)ccc31)[C@H](c1ccc(OCCO)cc1)N1[C@H](c3ccccc3)[C@H](c3ccccc3)OC(=O)[C@H]1[C@@H]2C(=O)N1CCCCCCC1", "z-score": -0.621},
      {"compound": "C#CCN1[C@@H](Cc2ccccc2)C(=O)O[C@H](Cc2ccccc2)[C@@H]1/C=C/C1CC1", "z-score": 1.62},
      {"compound": "CC(C)C[C@@H]1NC(=O)[C@@H]2C[C@H](C(=O)NCCCCCCNC(=O)CS)[C@H](c3cccc(OCCO)c3)N2C1=O", "z-score": -0.458},
      {"compound": "CCCCCC1=C2CNC(CC(C)C)(C(=O)OC)C=C2C(C)C1=O", "note": "(stereo not given)", "z-score": -0.927}
    ]}
  ]
}
